According to PubChem BioAssay AID2563 (Broad Institute, 2010):
The whole screen tested about 290,000 compounds, of which about 800 (0.28%) were called active.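 The calls were made as follows: active = fall in fluorescence gain of 50% or more versus controls, with final raw signal at or below 3038400; inconclusive = same 50% fall but final raw signal above 3038400; inactive = fall in fluorescence gain under 50%.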 What follows is part of a selection rich in actives, with near analogues and random picks from the rest.

Each compound was assayed against CAAX prenyl protease 2 (Saccharomyces cerevisiae (strain ATCC 204508 / S288c)) (UniProt Q03530) (assay: blockers of Rce1 CaaX peptide cleavage – biochemical, fluorescence, cell-free homogeneous, primary screen (AID 2563)). Conditions: yeast membranes, quenched prenylated peptide cleavage fluorescence.
Chain of CAAX prenyl protease 2 (Saccharomyces cerevisiae (strain ATCC 204508 / S288c)) (Q03530 whole entry, looked up): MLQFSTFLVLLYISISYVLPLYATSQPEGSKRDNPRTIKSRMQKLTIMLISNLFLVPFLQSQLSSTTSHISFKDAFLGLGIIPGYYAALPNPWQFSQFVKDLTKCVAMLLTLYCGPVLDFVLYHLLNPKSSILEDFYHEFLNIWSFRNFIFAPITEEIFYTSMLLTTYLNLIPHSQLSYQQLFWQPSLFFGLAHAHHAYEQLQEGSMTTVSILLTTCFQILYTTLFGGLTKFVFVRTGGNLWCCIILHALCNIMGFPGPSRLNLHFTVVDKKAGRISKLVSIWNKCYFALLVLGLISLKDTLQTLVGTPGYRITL

Compound	outcome
CC(C)CN(C(=O)COC(=O)c1ccc2ccccc2c1)c1c(N)n(Cc2ccccc2)c(=O)[nH]c1=O	inactive
COc1ccc(NS(=O)(=O)c2ccc(C)c(C(=O)NCC(c3cccs3)N3CCOCC3)c2)cc1 (stereo not drawn)	inactive
CCOC(=O)NN1C(=O)c2ccccc2NC1c1cccc(O)c1 (stereo not drawn)	inactive
CN(C)c1ccc(C2Nc3ccccc3C(=O)N2NS(=O)(=O)c2ccccc2)cc1 (stereo not drawn)	inactive
CC(=O)NN1C(=O)c2ccccc2NC1c1ccccc1 (stereo not drawn)	active
COCCn1c(SC(C)C(=O)NC2CC2)nnc1-c1cccc(C)c1 (stereo not drawn)	inactive
CC(C)(C)S(=O)(=O)c1ccccc1-c1noc(-c2ccccc2)c1C(N)=O	inactive
CCn1c(SC(C)C(=O)Nc2ccc(N3CCOCC3)cc2)nnc1-c1ccco1 (stereo not drawn)	inactive
Cc1ccc(C(=O)N/N=C/c2cccc3ccccc23)cn1	inactive
CCCCCN(C(=O)CCC(=O)OCC(=O)NC1CCC(C)CC1)c1c(N)n(CCCC)c(=O)[nH]c1=O (stereo not drawn)	inactive
COc1ccc(C)cc1S(=O)(=O)Nc1cc2c3c(c1)CCC(=O)N3CCC2	inactive
CCCc1cc(=O)[nH]c(SCC(=O)c2c(N)n(CC(C)C)c(=O)n(C)c2=O)n1	inactive
O=C(CN1C(=O)NC2(CCCC2)C1=O)OCCOc1ccc(F)cc1	inactive
CCN1CCN(c2ccc(S(=O)(=O)N3CCCCC3)cc2NC(=O)c2cccc(NC(C)=O)c2)CC1	inactive
Cc1onc(-c2ccccc2Cl)c1C(=O)N(Cc1ccc(N(C)C)cc1)C(C)C	inactive
CCc1noc(C)c1C(=O)Nc1nc2ccc(OC)cc2s1	inactive
COC(C[C@@H](O)C[C@@H](O)[C@H](C)OCc1ccccc1)OC	inactive
COC(C[C@H](O)CC(=O)[C@@H](C)OCc1ccccc1)OC	inactive
COC(C[C@@H](O)C[C@H](O)[C@H](C)OCc1ccccc1)OC	active
Cc1ccc2nnn(Cc3cccc(C(C)(C)C)c3O)c2c1	inactive
Cc1ccc2nc(NC(=O)CSc3nc(=O)n(CCCN(C)C)c4c3CCC4)sc2c1	inactive

Compound	outcome
O=C(NCC(=O)N1CCCC(C(F)(F)F)C1)c1ccccc1F (stereo not drawn)	inactive
Cc1nc(N2CCOCC2)c2c(C)c(C(=O)Nc3ccc(C(F)(F)F)cc3)sc2n1	active
Cc1nc(N2CCN(c3ccccn3)CC2)c2c(C)c(C(=O)Nc3ccc(F)c(Cl)c3)sc2n1	inactive
Cc1nc(N2CCN(c3ccccn3)CC2)c2c(C)c(C(=O)Nc3ccc(F)cc3)sc2n1	inactive
Cc1c(C)n2c(SCC(=O)N3CCCC3)nnc2[nH]c1=O	inactive
Cc1cc(/C=N/n2cnnc2)c(C)n1-c1ccc2ncccc2c1	inactive
Cc1nn(C)cc1C(=O)c1ccccc1	inactive
Cc1cccc([C@@H]2[C@@H]3C(=O)N(Cc4ccccc4)C(=O)[C@@H]3[C@]3(Cc4ccc(Cl)cc4)C(=O)N(c4cccc(Cl)c4)C(=O)N23)c1	inactive
C=CCNC(=O)C1CC2c3ccccc3C1c1ccccc12 (stereo not drawn)	inactive
CC(=O)c1c(C)oc2ccc(NS(=O)(=O)c3ccccc3)cc12	inactive
COc1ccc(S(=O)(=O)Nc2ccc3oc(C)c(C(C)=O)c3c2)cc1	inactive
CC(=O)c1c(C)oc2ccc(NS(=O)(=O)c3ccc(C(=O)O)cc3)cc12	active
COc1ccccc1CNC(=O)COn1nnc2ccc(S(=O)(=O)N3CCOCC3)cc21	inactive
CCc1cccc(NC(=O)COC(=O)C2CCN(c3ccc(C(F)(F)F)cn3)CC2)c1	inactive
O=C(NCC(c1cccs1)N1CCOCC1)c1cc(Cl)ccc1[N+](=O)[O-] (stereo not drawn)	inactive
Cc1ccc(S(=O)(=O)N2CCC(C(=O)NCCC3=CCCCC3)CC2)cc1C	inactive
O=C(CCC(=O)c1cccs1)Nc1nc2ccccc2s1	inactive
CC12CCC(=O)N1C(C(=O)Nc1ccc(F)c(F)c1F)CS2 (stereo not drawn)	inactive
COc1cc2ccccc2cc1C(=O)N1CCOCC1	inactive
COc1ccc(S(=O)(=O)NCc2cccnc2)cc1NC(=O)c1ccc(C)cc1	inactive
COc1ccc(/C=N/NC(=O)c2ccccc2)cc1OS(=O)(=O)c1ccccc1	inactive

Compound	outcome
COc1cccc(OCc2cc(/C=N/NC(=O)c3nc(Cl)c(Cl)c(N)c3Cl)ccc2OC)c1	inactive
COc1ccc(/C=N/NC(=O)c2ccc(Cl)cc2)cc1COC(C)=O	active
CCOC(=O)N1CCN(C(=O)c2ccccc2SCC(=O)NCC2CCCCC2)CC1	inactive
COc1ccccc1C(CNC(=O)c1cccc(NS(=O)(=O)c2ccc(Br)cc2)c1)N(C)C (stereo not drawn)	inactive
CCOc1ccc(CCNC(=O)CN2C(=O)NC3(CCc4ccccc43)C2=O)cc1OCC (stereo not drawn)	inactive
COc1ccccc1NC(=O)C(C)OC(=O)c1ccc(-n2cnnn2)cc1 (stereo not drawn)	inactive
COc1ccc(C(=NN)c2ccc(OC)cc2)cc1	inactive
CCCCn1c(N)c(N(Cc2ccccc2OC)C(=O)COc2cc(C)ccc2Cl)c(=O)[nH]c1=O	inactive
COc1ccc(NC(=O)CN(C)C(=O)c2n[nH]c3ccccc23)cc1	inactive
CCN(CC)c1ccc(S(=O)(=O)N2CCCCC2)cc1NC(=O)C1=COCCO1	inactive
CCCCn1c(N)c(N(CC(C)C)C(=O)c2cnc(C)cn2)c(=O)[nH]c1=O	inactive
Cc1cccc(N(Cc2ccccc2)C(=O)c2cc(S(=O)(=O)N3CCOCC3)ccc2F)c1	inactive
Cc1ccc(C)c(NC(=O)COC(=O)Cn2c(C)csc2=O)c1	inactive
COc1ccc(-c2ccc3nnc(SCC(=O)Nc4ccc(NC(C)=O)cc4)n3n2)cc1	inactive
COc1ccc(C2=NN(C(=O)c3cccnc3)C(c3ccccc3)C2)cc1 (stereo not drawn)	inactive
COc1ccc(C2CC(c3ccccc3)=NN2C(=O)c2ccc(Cl)c([N+](=O)[O-])c2)cc1 (stereo not drawn)	active
COc1ccc(C2CC(c3ccc([N+](=O)[O-])cc3)=NN2C(C)=O)cc1 (stereo not drawn)	inactive
COc1ccc(S(=O)(=O)NCC(c2ccco2)N2CCOCC2)cc1 (stereo not drawn)	inactive
CCCCNC(=O)c1cn(CC)c2cc(N3CCN(C(=O)c4ccco4)CC3)c(F)cc2c1=O	inactive
CN1CCN(c2cc3c(cc2F)c(=O)c(C(=O)O)cn3CCF)CC1	inactive
CCn1cc(C(=O)NCCO)c(=O)c2cc(F)c(N3CCN(C)CC3)cc21	active
